Experimental data reported in the supplement of paper PMC12645437, “Orthogonal IMiD-Degron Pairs Induce Selective Protein Degradation in Cells” (ACS Chemical Biology, 2025).
Whole data set: some 8,300 sequences, median “log2 fold change of degron read counts, EGFP-low vs EGFP+ sorted cells (limma voom), compound-induced degradation” near -1.1, cut for the highest 2% near 3.2. For the sample, the highest values were picked, then their nearest neighbours and some sequences at random.

Molecular target: T1, CRBN, Q96SW2
T1 chain: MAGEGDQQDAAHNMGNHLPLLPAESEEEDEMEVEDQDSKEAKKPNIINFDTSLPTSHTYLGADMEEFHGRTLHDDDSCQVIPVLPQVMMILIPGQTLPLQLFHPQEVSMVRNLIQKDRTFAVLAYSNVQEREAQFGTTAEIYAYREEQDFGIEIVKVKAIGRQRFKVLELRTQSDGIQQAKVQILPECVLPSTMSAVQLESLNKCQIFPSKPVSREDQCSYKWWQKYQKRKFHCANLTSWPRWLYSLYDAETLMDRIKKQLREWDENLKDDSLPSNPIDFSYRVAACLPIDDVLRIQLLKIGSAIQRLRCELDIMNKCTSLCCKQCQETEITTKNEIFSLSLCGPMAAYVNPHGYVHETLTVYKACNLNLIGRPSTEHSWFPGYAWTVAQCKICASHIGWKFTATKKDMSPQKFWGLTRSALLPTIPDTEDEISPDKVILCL
Experiment: log2 fold change of degron read counts, EGFP-low vs EGFP+ sorted cells (limma voom), compound-induced degradation; higher = more compound-induced degradation of the degron-EGFP fusion; degrons are variants of IKZF1/3 zinc finger 2; compound dose not given here
Details: Jurkat, 18 h

[1] = compound: compound 19 (5-tert-butyl-thalidomide)
[2] = compound: compound 22 (5-morpholino-thalidomide)
[3] = compound: compound 33 (diphenyl IMiD analogue)
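Further: pooled lentiviral library of zinc finger degron-EGFP fusions in mCherry-positive Jurkat cells, FACS-sorted after compound exposure, with degron abundance counted by next-generation sequencing.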

| Sequence | log2 fold change of degron read counts [1] | log2 fold change of degron read counts [2] | log2 fold change of degron read counts [3] | log2 fold change of degron read counts (compound: thalidomide) |
| --- | --- | --- | --- | --- |
| FQCEQCGAWFTQKGNLLRHIKL [46F_47Q_49E_50Q_52G_53A_54W_55F_67L_, Q9UKT9] | -2.85 | -2.85 | -1.86 | -0.183 |
| FRCDICGAHFTQKGNLLRHIKL [46F_47R_49D_50I_52G_53A_54H_55F_67L_, Q9UKT9] | -1.41 | -1.53 | 0.162 | -1.18 |
| FACDVCGACFTQKGNLLRHIKL [46F_47A_49D_50V_52G_53A_54C_55F_67L_, Q9UKT9] | 1.83 | -0.406 | -0.331 | -2.56 |
| FKCNVCGANFTQKGNLLRHIKL [46F_47K_49N_50V_52G_53A_54N_55F_67L_, Q9UKT9] | -2.45 | -2.95 | -3.12 | -2.19 |
| FICNICGAYFTQKGNLLRHIKL [46F_47I_49N_50I_52G_53A_54Y_55F_67L_, Q9UKT9] | -1.5 | 0.102 | 1.22 | 0.967 |
| FLCNVCGALFTQKGNLLRHIKL [46F_47L_49N_50V_52G_53A_54L_55F_67L_, Q9UKT9] | -2.4 | -1.93 | -0.86 | -0.854 |
| FCCEICGHNFTQKGNLLRHIKL [46F_47C_49E_50I_52G_53H_54N_55F_67L_, Q9UKT9] | -3.4 | -2.63 | -3.12 | -2.76 |
| FQCDQCGANFTQKGNLLRHIKL [46F_47Q_49D_50Q_52G_53A_54N_55F_67L_, Q9UKT9] | -2.74 | -1.96 | -2.34 | -0.263 |
| FQCNICGAIFTQKGNLLRHIKL [46F_47Q_49N_50I_52G_53A_54I_55F_67L_, Q9UKT9] | -0.972 | 2.07 | 2.21 | 3.81 |
| FYCNICGAIFTQKGNLLRHIKL [46F_47Y_49N_50I_52G_53A_54I_55F_67L_, Q9UKT9] | 0.725 | 1.63 | 0.601 | -0.748 |
| FHCNICGAIFTQKGNLLRHIKL [46F_47H_49N_50I_52G_53A_54I_55F_67L_, Q9UKT9] | -0.569 | 0.345 | -0.0029 | -0.75 |
| FTCPICGRYFTQKGNLLRHIKL [46F_47T_49P_50I_52G_53R_54Y_55F_67L_, Q9UKT9] | -0.651 | -0.614 | 0.487 | 0.782 |
| LACNQCGFLCTQKGNLLRHIKL [46L_47A_49N_50Q_52G_53F_54L_55C_67L_, Q9UKT9] | -1.52 | -2.34 | -2.08 | -1.99 |
| LDCEICGFKCTQKGNLLRHIKL [46L_47D_49E_50I_52G_53F_54K_55C_67L_, Q9UKT9] | -0.859 | -1.7 | -1.79 | -0.369 |
| LQCEICGFKCTQKGNLLRHIKL [46L_47Q_49E_50I_52G_53F_54K_55C_67L_, Q9UKT9] | 0.755 | 1.87 | 0.3 | 3.27 |
| LCCEICGFKCTQKGNLLRHIKL [46L_47C_49E_50I_52G_53F_54K_55C_67L_, Q9UKT9] | 2 | 1.83 | -0.183 | 2.48 |
| LSCEICGFKCTQKGNLLRHIKL [46L_47S_49E_50I_52G_53F_54K_55C_67L_, Q9UKT9] | 2.27 | 1.7 | -0.728 | 1.09 |
| LLCEICGFKCTQKGNLLRHIKL [46L_47L_49E_50I_52G_53F_54K_55C_67L_, Q9UKT9] | 0.0968 | -1.51 | -0.463 | 1.96 |
| LYCEICGFKCTQKGNLLRHIKL [46L_47Y_49E_50I_52G_53F_54K_55C_67L_, Q9UKT9] | 3.6 | 3.16 | 1.42 | 1.42 |
| LTCEICGFKCTQKGNLLRHIKL [46L_47T_49E_50I_52G_53F_54K_55C_67L_, Q9UKT9] | 0.899 | 1.56 | -0.216 | 2.39 |
| LFCEICGFKCTQKGNLLRHIKL [46L_47F_49E_50I_52G_53F_54K_55C_67L_, Q9UKT9] | 3.22 | 3.15 | 0.657 | 1.64 |
| LWCEICGFKCTQKGNLLRHIKL [46L_47W_49E_50I_52G_53F_54K_55C_67L_, Q9UKT9] | 3.29 | 3.25 | 1.64 | 1.24 |
| LICEICGFKCTQKGNLLRHIKL [46L_47I_49E_50I_52G_53F_54K_55C_67L_, Q9UKT9] | 0.236 | 1.62 | 0.617 | 2.72 |
| LACEICGFKCTQKGNLLRHIKL [46L_47A_49E_50I_52G_53F_54K_55C_67L_, Q9UKT9] | 3.4 | 1.5 | -1.07 | 0.917 |
| LECEICGFKCTQKGNLLRHIKL [46L_47E_49E_50I_52G_53F_54K_55C_67L_, Q9UKT9] | -0.0668 | -1.67 | -0.528 | 2.53 |
